± gives the standard deviation of the averaged measurements. In all, about 33,000 sequences were measured (“E-score (rank enrichment, -0.5 to 0.5)”: median about -0.0043, highest 2% from about 0.24 on). Shown is part of a subset that was picked to be rich in the highest values.
system: 2Sp-muMax20 (muMax20 with two 2,6-bis(methyl)pyridine Cys staples); test: PBM 8-mer E-score (E-score (rank enrichment, -0.5 to 0.5)); higher = stronger preferential binding
Description: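 Protein binding microarray (universal PBM chip covering all 10-mers in fixed probe flanks) with chemically synthesized human Max(13-93) bHLH-LZ analogs (not full-length Max) bearing noncanonical residues (hArg, Tha, Aib, Nle at 65) and aromatic Cys staples. Read-out per 8-mer (and its reverse complement): E-score (rank-based enrichment, -0.5 to 0.5) and Z-score of median probe intensity.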

Sequence | PBM 8-mer E-score
GCGATGGA | -0.138 ± 0.0024
AGCTGACT | -0.0778 ± 0.023
ATAATACC | 0.209 ± 0.033
GAAATGCA | 0.135 ± 0.11
AAAATAGC | -0.0165 ± 0.011
TGGGAGAA | 0.0249 ± 0.058
CCGTGACG | -0.127 ± 0.12
CCACGCGA | 0.112 ± 0.0062
CATTCGAC | -0.0616 ± 0.11
AGCGCTAA | -0.0615 ± 0.022
AAACTGGC | -0.0533 ± 0.0029
CACATTAG | 0.00777 ± 0.035
AGCGCGTC | -0.117 ± 0.097
AGTAATAA | 0.0744 ± 0.038
GAATCCAA | 0.132 ± 0.0084
ATAAATTA | 0.303 ± 0.049
CTCAAAGA | -0.106 ± 0.0065
AAATCAGG | 0.041 ± 0.025
GCCAATGA | 0.00492 ± 0.00047
GGCGTCAC | 0.0505 ± 0.091
ACTATAAA | 0.115 ± 0.014
GGGGAAGA | 0.0842 ± 0.0073

Sequence | PBM 8-mer E-score
GTGTGGCA | 0.0191 ± 0.059
CAAAGAGG | 0.00199 ± 0.021
GTGTGAAA | 0.11 ± 0.0048
ACCCCATG | 0.297 ± 0.047
AATATGTG | 0.191 ± 0.037
GGGAATGA | 0.26 ± 0.057
GGGGCAAA | 0.0419 ± 0.059
ATATAATA | 0.244 ± 0.015
ACTAAATA | 0.249 ± 0.018
CCGAATAA | 0.0378 ± 0.031
CTGAAGGC | -0.247 ± 0.05
GGCGGGAA | 0.0758 ± 0.012
CATGCGAC | 0.308 ± 0.019
CCCCTTTA | 0.1759 ± 0.0016
GTGATACA | 0.0186 ± 0.033
GAGCATGA | 0.154 ± 0.055
ACTACTAG | 0.261 ± 0.086
CCTTCTCC | -0.1487 ± 0.00034
CTACCATC | -0.168 ± 0.094
CTGCCCAA | -0.0288 ± 0.022
ATATAAAT | 0.251 ± 0.037
AGCGTGTG | 0.146 ± 0.035

Sequence | PBM 8-mer E-score
ATGGTATG | 0.0455 ± 0.0021
ACATCATA | 0.244 ± 0.064
GAGCTGAA | 0.0148 ± 0.13
GAATAAAA | 0.0399 ± 0.044
TATCCCGA | -0.0363 ± 0.017
ATATACGG | 0.0505 ± 0.015
AACGCGTT | 0.0704 ± 0.016
CGGCTCAG | -0.245 ± 0.011
GATAGCAC | 0.151 ± 0.043
ACTTAGCC | -0.0201 ± 0.091
AACCTCTG | -0.064 ± 0.059
CGGTTCCC | -0.179 ± 0.095
CCTCCCCC | -0.0661 ± 0.021
ATCCTCTA | -0.0199 ± 0.026
TACACTCA | 0.0543 ± 0.059
AATTGGGC | 0.183 ± 0.034
AATCACAT | 0.27 ± 0.019
ATACAAAT | 0.216 ± 0.0091
ATGTGGCG | 0.0809 ± 0.017
ATTTGTTG | 0.266 ± 0.034
ACGAGCCT | -0.00942 ± 0.0098
ACACCGAA | -0.0827 ± 0.029

Sequence | PBM 8-mer E-score
AAGGCGTG | -0.0484 ± 0.012
TATTCTAA | 0.246 ± 0.003
ATCATGAT | 0.257 ± 0.011
ATGATACA | 0.274 ± 0.042
CTCTATCA | -0.0317 ± 0.017
AAAAGTGG | 0.159 ± 0.0062
CTTCTACA | -0.0255 ± 0.032
AGTGCAAG | 0.0261 ± 0.015
AAATGTGG | 0.138 ± 0.015
TAAGGGTA | 0.115 ± 0.039
AACTCAAA | 0.172 ± 0.036
GCCCGGGA | -0.254 ± 0.03
ATGTGTTC | -0.00117 ± 0.0014
CCAAACTA | 0.241 ± 0.0054
CAATGGCG | 0.02 ± 0.0014
GACGTGAC | 0.0337 ± 0.019
ACCGCGTC | -0.0765 ± 0.041
GTAATTGA | 0.0816 ± 0.034
CTACTAGA | 0.05 ± 0.076
CATGTGGA | 0.16 ± 0.0062
